This note sets out measurements from PubChem BioAssay (NCATS).

The target in assay [1] is Lysosomal acid glucosylceramidase (Homo sapiens) (UniProt P04062). Nature of the assay: Glucocerebrosidase-p2 (AID 348; in the data active = potency below about 10 µM; note: potency is the fitted concentration of half-maximal effect). Particulars: purified GBA, blue fluorogenic substrate, 40 min. A digest of the protocol: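 Normal human glucocerebrosidase (0.2 nM) with blue fluorogenic substrate (80 uM final) in citrate/phosphate pH 5.9 with 10mM sodium taurocholate, 0.01% tween-20; 40 min RT, NaOH/glycine stop; fluorescence Ex 365/Em 440; AC50 from a titration from 0.6 nM upwards.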

The nature of assay [2]: AP1 Signaling Pathway (AID 357; active = well fitted curve in either direction with a large enough effect, not every such curve was filed as active; note: % is set by controls: 0 for no effect and ±100 for the full control effect). Particulars: ME-180 AP-1-bla reporter, EGF-induced, beta-lactamase ratio, 5 h; at 7.69 µM (top of the series) unless noted. The essentials: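 AP-1-bla ME-180 cells with beta-lactamase reporter under AP-1 response element, stimulated with EC50 EGF; compounds titrated, 5 hours at 37 degrees Celsius. CCF4 read at 460/530 nm ratio; positive and negative modulators judged by AC50.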

The target of assay [3] is Cytochrome P450 1A2 (Homo sapiens) (UniProt P05177). The assay is described as follows: p450-cyp1a2 (AID 410; calls by dose curve; note: potency is the fitted concentration of half-maximal effect). A digest of the protocol:
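Luminescent demethylation readout: Luciferin-ME (100uM, equal to Km) turned over by 20nM CYP1A2 for 60 min at room temperature after NADPH regeneration addition, following 10 min compound preincubation. Normalization used 57 uM furafylline as full inhibition.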

A short description of assay [4]: NFAT Signaling Pathway (AID 444; active = well fitted curve in either direction with a large enough effect, not every such curve was filed as active;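 note: carbachol stimulus at about its EC50 of 1 µM final; % is set by controls: 0 for no effect and ±100 for the full control effect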). The settings on record: Jurkat NFAT-bla M1, carbachol, beta-lactamase ratio, 5 h; at 7.69 µM (top of the series) unless noted. The essentials: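 Jurkat cells with NFAT-driven β-lactamase reporter and co-expressed M1 receptor, stimulated with carbachol (final 1 uM, ~EC50), compound titration, 5 h at 37 °C. CCF4 loaded 1 h at RT; 460/530 nm ratio gave %activity and AC50.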

A short description of assay [5]: Stat Signaling Pathway (AID 446; active = well fitted curve in either direction with a large enough effect, not every such curve was filed as active;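 note: ME-180 cervical cancer cells given 40 pM IL-6 alongside compound; SIE-controlled beta-lactamase reporter measured as 460/530 nm FRET emission ratio; % is set by controls: 0 for no effect and ±100 for the full control effect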). Particulars: ME-180 (cervical carcinoma) SIE beta-lactamase reporter, IL-6 stimulated, 5 h; at 7.69 µM (top of the series) unless noted. A digest of the protocol: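 FRET read-out (405 nm excitation, 460/530 nm emission) of a beta-lactamase reporter under a STAT-inducible element in ME-180 cervical carcinoma cells. Cells with compound receive 40 pM IL-6 for 5 h. Values are normalised to AC90 stimulation and AC90 JAK-inhibitor controls.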

Assay [6] addresses Glucocorticoid receptor (Homo sapiens) (UniProt P04150). The assay is described as follows: GR-GFP Redistribution (AID 450;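 active = compounds whose dose series gives a full or clear partial fitted curve of increased nuclear translocation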; note: potency is the fitted concentration of half-maximal effect). The settings on record: U2OS GR-GFP nuclear translocation, laser cytometry, 2 h.
Assay [7] shares this target. Nature of the assay: GR-EFC Redistribution (AID 451; calls by dose curve; note: potency is the fitted concentration of half-maximal effect). Particulars: CHO-K1 GR-EFC translocation, beta-gal luminescence, 2 h. A digest of the protocol:
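CHO-K1 cells expressing nuclear EA and GR-ED fragments of b-gal; compounds titrated up to 46 uM final, 2 h at 37 C. GR nuclear translocation read as complemented b-gal luminescence after 1 h RT detection.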

For assay [8], the target named is Cytochrome P450 3A4 (Homo sapiens) (UniProt P08684). Nature of the assay: qHTS Assay for Activators of Cytochrome P450 3A4 (AID 885). Note: nearly all actives have a fitted effect of over 65% in size. The essentials: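 Luminescent readout of luciferin formed from 25 uM Luciferin-PPXE (KM level) by 20 nM CYP3A4 in 200 mM KPO4, with 60 min NADPH-driven reaction at room temperature after 10 min compound exposure. Ketoconazole (57 uM) defined 100% inhibition.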
Background: qHTS replaces the single test concentration by a dilution series.

The target of assay [9] is Cytochrome P450 2C19 (Homo sapiens) (UniProt P33261). The assay is described as follows: qHTS Assay for Inhibitors and Substrates of Cytochrome P450 2C19 (AID 899). Note: potency is the fitted concentration of half-maximal effect; nearly all actives have a fitted effect of over 60% in size. A digest of the protocol:
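5 nM human CYP2C19 with 10uM Luciferin-H EGE (at KM) in 50mM KPO4, compound preincubated 10 min at 37C, then NADPH regeneration for 60 min at 37C. Luciferin read by luminescence after detection reagent; normalized to 57uM ketoconazole as full inhibition.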

In assay [10] the target is Dual specificity protein kinase CLK4 (Homo sapiens) (UniProt Q9HAZ1). Nature of the assay: qHTS Assay for Inhibitors of CDC-like Kinase 4 (Kinase-Glo Assay) (AID 1770). Note: potency is the fitted concentration of half-maximal effect; nearly all actives have a fitted effect of over 65% in size. A digest of the protocol: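 Recombinant human Clk4 (25 nM) phosphorylated RS repeat peptide (100 uM) with 1 uM ATP in Tris pH 7.5/MgCl2/EGTA/DTT/Triton buffer for 4.5 h at room temperature. Residual ATP was quantified by Kinase-Glo luciferase luminescence.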

Assay [11] concerns the target Ubiquitin carboxyl-terminal hydrolase 1 (Homo sapiens) (UniProt O94782). Nature of the assay: Inhibitors of USP1/UAF1: Pilot qHTS (AID 504865).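 Note: rhodamine fluorescence freed from ubiquitin-rhodamine substrate followed over time; top concentration of the series differs between compounds; % is set by controls: 0 for no effect and ±100 for the full control effect; nearly all actives have a fitted effect of over 35% in size.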 The essentials:
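USP1/UAF1 complex (1nM) preincubated with compound 15 min at room temperature, then Ub-Rho substrate (150nM final) added. Fluorescence read kinetically at 480/540 nm, 6 reads every 60 seconds. Buffer: 50mM HEPES pH 7.8, 0.5mM EDTA, 0.1 mg/ml BSA, 1mM TCEP, 0.01% Tween-20.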

The target in assay [12] is Calcium and integrin-binding protein 1 (Homo sapiens) (UniProt Q99828). Nature of the assay: Primary qHTS for Identification of Calcium Integrin Binding Protein 1 (CIB1) Competitor (AID 1508620). Note: top concentration of the series differs between compounds; % is set by controls: 0 for no effect and ±100 for the full control effect. The essentials: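 Fluorescence polarization competition: GST-tagged CIB1 (1 uM final) preincubated with compound 15 min at room temperature, then FITC-labelled alphaIIb peptide (100 nM final) added. After 15 min at room temperature, polarization read at Ex 480/Em 540.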

Assay [13] in a line: Primary qHTS for small molecule stabilizers of the endoplasmic reticulum resident proteome: Secreted ER Calcium Modulated Protein (SERCaMP) assay (AID 1508630). Note: % is set by controls: 0 for no effect and ±100 for the full control effect. The essentials: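 The SH-SY5Y reporter protocol was run at 3 concentrations up to 38.3 uM (primary) or 11 concentrations (follow-up): 16 h compound, 100 nM thapsigargin for 4 h, then extracellular luciferase luminescence.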

Assay [14] addresses N-terminal Xaa-Pro-Lys N-methyltransferase 1 (Homo sapiens) (UniProt Q9BV86). Nature of the assay: Confirmatory qHTS for Inhibitors of N-terminal methyltransferase 1 (NTMT1): MTaseGlo Assay (AID 1645874).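 For activity change, negative = inhibition: luminescence from SAH made as NTMT1 methylates SPKRIA peptide using SAM; 0% = DMSO control and -100% = no-enzyme control.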 Note: nearly all actives have a fitted effect of over 65% in size. Note: potency is the fitted concentration of half-maximal effect. The essentials: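 MTase-Glo luminescence measured SAH formed by 125 nM NTMT1 from 100 uM SAM and 1 uM SPKRIA peptide over 30 min at room temperature, following 15 min compound preincubation. Percent inhibition against no-enzyme and DMSO controls gave 4-parameter Hill fits.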

In assay [15] the target is Mitogen-activated protein kinase 10 (Mus musculus) (UniProt Q61831). The assay is described as follows: JNK3 AlphaScreen Assay (AID 530; active = well fitted curve in either direction with a large enough effect, not every such curve was filed as active). A digest of the protocol:
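Activity was read by AlphaScreen after JNK3-containing HepG2 lysate (cytokine pre-activated) phosphorylated biotinylated GST-cJun with 10 uM ATP at room temperature. Phospho-Ser73 cJun antibody with Protein-A acceptor beads provided detection.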
For orientation: In Alpha technology, singlet oxygen from a donor bead excites a nearby acceptor bead.

Assay [16] deals with Cytochrome P450 2D6 (Homo sapiens) (UniProt P10635). The assay is described as follows: qHTS Assay for Inhibitors and Substrates of Cytochrome P450 2D6 (AID 891). Note: potency is the fitted concentration of half-maximal effect; nearly all actives have a fitted effect of over 60% in size. A digest of the protocol: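 Luminescent read-out of luciferin formed by 5 nM human CYP2D6 demethylating 30 uM Luciferin-ME EGE (Km level) over 60 min at room temperature after NADPH regeneration addition. Data normalized to full inhibition by 1.43 uM quinidine.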

Assay [17] deals with Dual specificity protein kinase CLK4 (Homo sapiens) (UniProt Q9HAZ1). Nature of the assay: qHTS Assay for Inhibitors of CDC-like Kinase 4 (ADP-Glo Assay) (AID 1771). Note: potency is the fitted concentration of half-maximal effect; nearly all actives have a fitted effect of over 70% in size. The essentials: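 ADP production was read by ADP-Glo luminescence after residual ATP depletion, following 1 h room-temperature reaction of 25 nM Clk4, 1 uM ATP and 100 uM RS peptide with MgCl2, EGTA, DTT and Triton X-100.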

Assay [18] has the same target. Nature of the assay: qHTS Assay for Inhibitors of CDC-like Kinase 4 (ADP-FP Assay) (AID 1795). Note: potency is the fitted concentration of half-maximal effect; nearly all actives have a fitted effect of over 60% in size. A digest of the protocol:
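Recombinant human Clk4 (6.25 nM) phosphorylated RS repeat peptide (100 uM) with 1 uM ATP in Tris pH 7.5/MgCl2/EGTA/DTT/Triton buffer for one hour. ADP was quantified by Transcreener competitive fluorescence polarization against an ADP calibration curve.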

Assay [19] concerns the target Rap guanine nucleotide exchange factor 3 (Homo sapiens) (UniProt O95398). Nature of the assay: Confirmatory qHTS for agonist of cAMP-regulated guanine nucleotide exchange factor 3 (EPAC1) (AID 1645881).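 Note: EPAC1 catalysed release of BODIPY-GDP from Rap1B seen as fluorescence loss; 100% = effect of cAMP agonist control; nearly all actives have a fitted effect of over 75% in size.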
Assay [20] addresses Rap guanine nucleotide exchange factor 4 (Homo sapiens) (UniProt Q8WZA2). Nature of the assay: Confirmatory qHTS for agonist of cAMP-regulated guanine nucleotide exchange factor 4 (EPAC2) (AID 1645884).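 Note: nucleotide exchange releases bodipy-GDP from Rap1 and this lowers its fluorescence; % is set by controls: 0 for no effect and ±100 for the full control effect; nearly all actives have a fitted effect of over 65% in size.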
The nature of assay [21]: Confirmatory qHTS for small molecule stabilizers of the endoplasmic reticulum resident proteome: Secreted ER Calcium Modulated Protein (SERCaMP) assay (AID 1508628). Note: potency is the fitted concentration of half-maximal effect; nearly all actives have a fitted effect of over 40% in size. A digest of the protocol:
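Reporter secretion upon ER calcium depletion (100 nM thapsigargin, 4 h, 37C) is measured as medium luminescence with coelenterazine, after 16 h compound pretreatment of SH-SY5Y-GLuc-SERCaMP cells; primary at three concentrations up to 38.3 uM, follow-up at 11 (up to 76.6 uM).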

Assay [22] can be described thus: NCATS anti-infectives library activity on HEK293 viability as a counter-qHTS vs the C. elegans viability qHTS (AID 1745854). Note: % is set by controls: 0 for no effect and ±100 for the full control effect. The essentials:
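Cytotoxicity counter-screen to a worm viability qHTS: CellTiter-Glo luminescence read 10 min after reagent addition. Compounds (final up to 41.7 uM, a 1:5 dilution series) incubated 24 hr at 37C with 1,500 HEK293 cells per well; digitonin control.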

Each structure is given as a SMILES string. Values without a mark were called inactive. Results filed as inconclusive are left out. Activity calls are given as the source filed them. Unless noted, calls come from the whole dose curve; as a rule, active = well fitted curve in the direction sought with a large enough effect; inconclusive = small, poorly fitted or top-dose-only effect, or another doubt; inactive = no such curve, though single readings can be large; an effect the other way counts as inactive or inconclusive.

Calcium and integrin-binding protein 1 (Homo sapiens), sequence (Q99828 whole entry, looked up): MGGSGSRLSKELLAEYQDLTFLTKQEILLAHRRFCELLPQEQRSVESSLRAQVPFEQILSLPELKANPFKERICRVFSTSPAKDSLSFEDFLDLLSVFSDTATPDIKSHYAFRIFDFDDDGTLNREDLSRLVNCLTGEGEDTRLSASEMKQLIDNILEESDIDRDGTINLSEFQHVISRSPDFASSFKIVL
N-terminal Xaa-Pro-Lys N-methyltransferase 1 (Homo sapiens), sequence (Q9BV86 whole entry, looked up): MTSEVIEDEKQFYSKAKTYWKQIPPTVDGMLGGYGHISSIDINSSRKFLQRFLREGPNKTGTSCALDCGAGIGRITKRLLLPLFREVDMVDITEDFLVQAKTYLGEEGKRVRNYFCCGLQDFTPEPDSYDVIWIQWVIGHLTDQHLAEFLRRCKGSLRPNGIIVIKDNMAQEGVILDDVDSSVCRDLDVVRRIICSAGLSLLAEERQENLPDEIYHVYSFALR
Glucocorticoid receptor (Homo sapiens), sequence (P04150 whole entry, looked up): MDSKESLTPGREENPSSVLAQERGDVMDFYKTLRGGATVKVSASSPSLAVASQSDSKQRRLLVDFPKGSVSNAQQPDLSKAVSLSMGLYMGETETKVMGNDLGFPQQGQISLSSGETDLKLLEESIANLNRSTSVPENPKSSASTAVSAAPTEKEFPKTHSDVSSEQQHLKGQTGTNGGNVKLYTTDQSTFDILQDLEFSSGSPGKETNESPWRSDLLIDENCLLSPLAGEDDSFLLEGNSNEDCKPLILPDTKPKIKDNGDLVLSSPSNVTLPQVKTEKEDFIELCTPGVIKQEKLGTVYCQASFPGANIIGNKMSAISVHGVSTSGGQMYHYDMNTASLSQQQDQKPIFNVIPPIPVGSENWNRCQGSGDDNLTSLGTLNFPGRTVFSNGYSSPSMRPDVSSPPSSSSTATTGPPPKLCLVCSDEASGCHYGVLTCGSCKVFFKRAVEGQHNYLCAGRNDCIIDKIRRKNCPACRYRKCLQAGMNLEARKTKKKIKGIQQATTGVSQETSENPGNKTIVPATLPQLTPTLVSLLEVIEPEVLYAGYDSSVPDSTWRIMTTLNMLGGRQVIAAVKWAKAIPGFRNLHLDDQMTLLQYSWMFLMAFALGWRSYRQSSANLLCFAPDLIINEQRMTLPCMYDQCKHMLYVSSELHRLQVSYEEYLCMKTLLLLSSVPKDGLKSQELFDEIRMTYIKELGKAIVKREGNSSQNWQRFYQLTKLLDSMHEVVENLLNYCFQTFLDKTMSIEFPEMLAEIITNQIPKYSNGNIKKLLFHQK
Dual specificity protein kinase CLK4 (Homo sapiens), sequence (Q9HAZ1 whole entry, looked up): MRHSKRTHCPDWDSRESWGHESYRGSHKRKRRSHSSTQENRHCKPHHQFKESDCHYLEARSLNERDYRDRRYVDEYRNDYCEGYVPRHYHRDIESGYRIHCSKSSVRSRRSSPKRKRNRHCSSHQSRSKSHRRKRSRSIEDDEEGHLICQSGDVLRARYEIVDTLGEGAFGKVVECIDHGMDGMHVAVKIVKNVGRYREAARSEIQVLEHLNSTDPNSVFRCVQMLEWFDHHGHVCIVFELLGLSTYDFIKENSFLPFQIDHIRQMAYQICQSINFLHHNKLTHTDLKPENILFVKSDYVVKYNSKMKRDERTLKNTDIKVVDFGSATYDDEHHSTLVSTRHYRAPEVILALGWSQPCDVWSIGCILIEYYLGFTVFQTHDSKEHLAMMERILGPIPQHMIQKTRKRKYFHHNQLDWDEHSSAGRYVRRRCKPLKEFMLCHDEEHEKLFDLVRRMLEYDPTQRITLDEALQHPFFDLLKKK
Cytochrome P450 2C19 (Homo sapiens), sequence (P33261 whole entry, looked up): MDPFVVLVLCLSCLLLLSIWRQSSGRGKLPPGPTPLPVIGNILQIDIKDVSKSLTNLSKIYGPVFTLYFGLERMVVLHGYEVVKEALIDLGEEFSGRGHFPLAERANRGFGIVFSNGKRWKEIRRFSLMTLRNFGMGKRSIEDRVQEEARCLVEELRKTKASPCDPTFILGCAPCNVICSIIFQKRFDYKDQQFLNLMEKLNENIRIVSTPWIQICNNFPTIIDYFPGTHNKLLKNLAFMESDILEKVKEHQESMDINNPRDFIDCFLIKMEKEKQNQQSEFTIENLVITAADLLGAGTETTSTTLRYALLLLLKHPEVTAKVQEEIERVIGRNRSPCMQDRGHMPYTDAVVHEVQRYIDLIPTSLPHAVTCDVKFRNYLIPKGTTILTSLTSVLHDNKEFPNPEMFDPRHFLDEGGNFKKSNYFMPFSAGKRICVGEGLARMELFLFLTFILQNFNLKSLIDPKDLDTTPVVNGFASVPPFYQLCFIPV
Cytochrome P450 1A2 (Homo sapiens), sequence (P05177 whole entry, looked up): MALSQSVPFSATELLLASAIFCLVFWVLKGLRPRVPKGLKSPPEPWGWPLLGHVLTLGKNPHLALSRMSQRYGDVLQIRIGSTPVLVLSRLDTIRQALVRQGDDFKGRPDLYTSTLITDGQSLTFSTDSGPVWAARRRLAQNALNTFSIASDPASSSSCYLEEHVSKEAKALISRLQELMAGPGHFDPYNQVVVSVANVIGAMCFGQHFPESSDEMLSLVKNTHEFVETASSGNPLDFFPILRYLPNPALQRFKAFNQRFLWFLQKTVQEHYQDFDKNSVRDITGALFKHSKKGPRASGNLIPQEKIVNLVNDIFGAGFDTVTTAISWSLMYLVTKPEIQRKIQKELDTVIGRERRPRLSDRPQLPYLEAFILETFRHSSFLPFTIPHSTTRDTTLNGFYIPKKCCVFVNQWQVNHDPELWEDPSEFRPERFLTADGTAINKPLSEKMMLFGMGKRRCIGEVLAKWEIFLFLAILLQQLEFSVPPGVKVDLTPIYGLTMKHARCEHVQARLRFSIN
Ubiquitin carboxyl-terminal hydrolase 1 (Homo sapiens), sequence (O94782 whole entry, looked up): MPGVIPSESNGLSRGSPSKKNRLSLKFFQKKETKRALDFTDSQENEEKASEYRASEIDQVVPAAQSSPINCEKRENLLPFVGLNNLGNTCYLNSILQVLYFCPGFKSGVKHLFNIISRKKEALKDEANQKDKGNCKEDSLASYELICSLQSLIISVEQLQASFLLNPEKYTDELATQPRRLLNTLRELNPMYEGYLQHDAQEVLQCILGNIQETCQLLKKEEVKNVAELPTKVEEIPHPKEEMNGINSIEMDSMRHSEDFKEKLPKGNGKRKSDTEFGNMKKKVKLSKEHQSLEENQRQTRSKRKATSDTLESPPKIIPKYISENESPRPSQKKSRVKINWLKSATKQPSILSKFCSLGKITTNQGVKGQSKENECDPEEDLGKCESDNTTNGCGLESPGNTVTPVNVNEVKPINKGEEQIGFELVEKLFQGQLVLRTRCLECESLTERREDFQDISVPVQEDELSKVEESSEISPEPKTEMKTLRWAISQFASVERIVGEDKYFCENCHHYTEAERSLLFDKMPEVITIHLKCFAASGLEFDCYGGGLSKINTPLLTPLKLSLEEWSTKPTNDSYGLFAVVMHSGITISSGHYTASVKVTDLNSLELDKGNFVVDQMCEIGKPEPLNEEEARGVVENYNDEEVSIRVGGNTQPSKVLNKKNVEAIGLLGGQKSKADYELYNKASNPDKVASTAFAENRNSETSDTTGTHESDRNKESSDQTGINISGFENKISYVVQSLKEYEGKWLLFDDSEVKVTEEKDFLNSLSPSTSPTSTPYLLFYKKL
Cytochrome P450 2D6 (Homo sapiens), sequence (P10635 whole entry, looked up): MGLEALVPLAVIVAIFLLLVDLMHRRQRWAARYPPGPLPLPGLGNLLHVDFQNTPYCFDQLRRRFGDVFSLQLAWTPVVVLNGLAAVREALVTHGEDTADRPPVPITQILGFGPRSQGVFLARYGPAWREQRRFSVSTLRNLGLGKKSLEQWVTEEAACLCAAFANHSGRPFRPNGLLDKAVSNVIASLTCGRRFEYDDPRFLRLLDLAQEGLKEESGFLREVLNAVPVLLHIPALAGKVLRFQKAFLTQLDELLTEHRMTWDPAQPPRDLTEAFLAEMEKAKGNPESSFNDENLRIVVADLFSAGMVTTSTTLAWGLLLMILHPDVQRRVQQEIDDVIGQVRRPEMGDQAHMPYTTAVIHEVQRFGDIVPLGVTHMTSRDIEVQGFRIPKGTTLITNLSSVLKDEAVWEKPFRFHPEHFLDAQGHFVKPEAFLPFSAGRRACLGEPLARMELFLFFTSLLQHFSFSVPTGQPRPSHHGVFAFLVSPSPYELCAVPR
Rap guanine nucleotide exchange factor 3 (Homo sapiens), sequence (O95398 whole entry, looked up): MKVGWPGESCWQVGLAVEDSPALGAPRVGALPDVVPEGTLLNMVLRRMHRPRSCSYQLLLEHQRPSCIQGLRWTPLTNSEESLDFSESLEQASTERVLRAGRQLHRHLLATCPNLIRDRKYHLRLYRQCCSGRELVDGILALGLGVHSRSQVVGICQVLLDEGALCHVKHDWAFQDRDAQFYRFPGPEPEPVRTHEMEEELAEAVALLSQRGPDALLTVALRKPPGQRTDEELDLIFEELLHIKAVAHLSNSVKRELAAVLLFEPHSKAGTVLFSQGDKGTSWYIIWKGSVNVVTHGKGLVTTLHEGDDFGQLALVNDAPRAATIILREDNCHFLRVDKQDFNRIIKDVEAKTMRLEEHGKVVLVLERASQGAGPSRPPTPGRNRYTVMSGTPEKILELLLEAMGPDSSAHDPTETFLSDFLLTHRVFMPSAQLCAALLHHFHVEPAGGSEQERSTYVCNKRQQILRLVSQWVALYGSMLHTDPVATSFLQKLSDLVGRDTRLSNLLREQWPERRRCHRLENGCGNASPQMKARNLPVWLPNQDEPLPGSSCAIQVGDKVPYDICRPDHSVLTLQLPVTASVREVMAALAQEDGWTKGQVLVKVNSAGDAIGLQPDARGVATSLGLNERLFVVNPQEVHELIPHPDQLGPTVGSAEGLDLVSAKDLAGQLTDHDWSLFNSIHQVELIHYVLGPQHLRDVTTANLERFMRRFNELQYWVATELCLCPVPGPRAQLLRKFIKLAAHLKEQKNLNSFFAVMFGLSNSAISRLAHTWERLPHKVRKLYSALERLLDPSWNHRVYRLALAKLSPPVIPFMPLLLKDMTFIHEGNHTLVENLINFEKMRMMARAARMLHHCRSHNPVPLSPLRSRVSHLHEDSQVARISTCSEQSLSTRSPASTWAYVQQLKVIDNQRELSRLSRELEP

As for `c1cncc(CNc2ccnc(-c3ccc4c(c3)OCO4)n2)c1`, the Potency in assay [1] is over 11.4 µM; in assay [3], 0.126 µM (active); in assay [6], over 46 µM; in assay [7], over 46 µM; in assay [9], 5.01 µM (active); in [10] it was 0.0631 µM (active). In addition, the activity change, negative = inhibition in assay [2] was -20.8%; in assay [4], 16%. Also, the activity, negative = inhibition in assay [5] was -10.6%. The Potency result in [8], in [11], in assay [12] and in assay [13] was “inactive” each time.

As to `NC(=O)C1CCN(c2nc(-c3ccc4c(c3)CCO4)cs2)CC1`, the Potency result in [12] and in assay [14] was “inactive” in each case.

As for `CN(Cc1ccco1)c1ncnc2ccc(-c3ccccc3Cl)cc12`, the activity change, negative = inhibition is -12% in [2] and -13.6% in assay [4]. Also, the Potency is 2 µM (active) in [3]; over 46 µM in assay [6]; over 46 µM in assay [7]; 7.94 µM (active) in [16]; 3.16 µM (active) in [9]; 14.1 µM (active) in assay [10]. Also, the figures for the Potency in assay [17] and in [18] were 14.1 µM (active) and 4.47 µM (active), respectively. In [5], the activity, negative = inhibition is 11.7%. Also, the molecule was classed as inactive in assay [15], in [19] and in assay [20]. Moreover, the Potency entry in [11], in assay [12] and in [13] was “inactive” in each case.

Consider `O=C1CCCC2=C1C(c1cnccc1C(F)(F)F)N=C(Nc1nc3ccccc3o1)N2` (stereo not drawn), for which the Potency result in [12] was “inactive”.

For `Cc1nc(NCc2ccc(-c3ccnc(C(F)(F)F)c3)cc2)c2ccccc2n1`, the Potency entry in [12] is “inactive”.

Regarding `CN1CCOc2ccc(S(=O)(=O)N3CCN(S(=O)(=O)c4c(F)cccc4F)CC3)cc21`, in assay [12], the Potency entry is “inactive”.

In the case of `Cc1cnc(NC(=O)c2cc(S(=O)(=O)N(C)C)ccc2N2CCCC2)s1`, the Potency entry in assay [12] and in assay [22] was “inactive” each time. Further, the Potency in [21] is 8.91 µM (active).

Consider `O=S(=O)(Nc1ccc(O)c2ncccc12)c1ccccc1F`, for which the Potency result in assay [12] and in assay [14] was “inactive” in each case.

For `COc1cc(O)c(C(CC(=O)N2CCCC(C(=O)c3ccccc3)C2)c2ccc3c(c2)OCO3)c(OC)c1` (stereo not drawn), the Potency entry in assay [12] is “inactive”.

As to `Cc1cc(C)nc(NC(=S)N2CCN(c3ncccc3C#N)CC2)c1`, in assay [12], the Potency result was “inactive”. The Potency in assay [14] was 22.4 µM (active).

As to `Cc1ccsc1CN(C)c1ncnc2ccc(-c3ccc([C@@H](C)O)o3)cc12`, the Potency entry in assay [12] is “inactive”. In assay [14], the Potency was 6.49 µM (active).

`Cc1cnc(-c2ccccc2C(C)C)nc1NCC1CCN(c2cccnc2)CC1`: the Potency result in [12] was “inactive”.

With `Cc1cccc(-c2ccc3ncnc(NCc4cccs4)c3c2)c1`, the Potency result in assay [12] was “inactive”. Besides, the Potency in assay [14] is 10 µM (active).
